Measurements taken from PubChem BioAssay AID540277 (National Center for Advancing Translational Sciences (NCATS), 2011).
Screen size: about 320,000 compounds; about 55 (0.02%) were called active. Inconclusive results (about 3%) are left out. Only a selection was taken, and actives are over-represented in it overall. A number with no mark means an inactive call. No stated cut-off is given here; in the data, active means potentiation above about 80%; inconclusive means between about 30% and that limit; inactive means weaker than that.

Target: Transient receptor potential cation channel subfamily V member 1 (Homo sapiens) (UniProt Q8NER1)
Experiment: HTS Assay for Compounds that Act as Potentiators of the Vanilloid Receptor 1; further: 0% is about no effect
Details: TRPV1-expressing cells, Fluo-8 calcium influx, capsaicin EC20 potentiation; at 8.33 µM; hits give high values
Description: The transient receptor potential ion channel, family V, number 1, (TRPV1) is one of the most important molecular transducers of painful stimuli and a potential target for analgesic drug development. Although recent clinical trials with orthosteric antagonists have not produced a successful drug because of a hyperthermia side effect and their tendency to block thermal noxious pain, this ion channel is undeniably well placed in the pain pathway, and the idea of blocking pain signals before they enter the CNS is an excellent concept and of proven efficacy when TRPV1 agonists are used. We propose a new approach involving allosteric modulation to impose an activity-dependent constraint within the context of inflammation and tissue damage that would alter the responsiveness of the channel in a way that an orthosteric vanilloid antagonist cannot achieve. We believe that the allosteric modulator approach has not been explored for this target. The main goal of this proposal is to identify additional, new, potent allosteric modulators of TRPV1 that can be used to investigate TRPV1 function. Our recent report provides evidence of proof of concept, but the compounds are just at the edge of utility in terms of potency. […] The question of whether they can be used as analgesic agents is complex, but if suitable compounds are identified then testing for analgesic properties will be conducted. NIH Chemical Genomics Center [NCGC] NIH Molecular Libraries Probe Centers Network [MLPCN] MLPCN Grant: MH089480-1A1 Assay Submitter (PI): Michael Iadarola, National Institute of Dental and Cranofacial Research
Upon TRPV1 activation in TRPV1 cells, the channel opens and extracellular cations flow through the channel into the cytosol. A calcium binding dye (Fluo-8) becomes fluorescent when bound to calcium. This dye is pre-loaded into cells and is used as a marker for calcium influx. The amount of accumulated calcium is precisely quantified using the FDSS kinetic reader and the calcium dye. For the HTS assay, freshly prepared cells are plated at a density of 2000/well in 3 ul medium in 1536-well plates and cultured overnight at 35.5C. Cells will be loaded with 1 ul of the homogeneous calcium dye (ABD Bioquest) at room temperature for 40 to 90 minutes. Plates will be loaded into the FDSS kinetic reader and a 1 sec / cycle for 10 second baseline signal will be measured. Compound library will then be added with a pintool at 23 nl and measured kinetically for 3 minutes. This portion of the read is considered the agonist portion of the screen. Following the 3 minutes of incubation, an on board pipettor will deliver 1 ul of capsaicin for a final concentration equal to the EC20. Signal will be measured kinetically for an additional 2 minutes. This portion of the read is considered the allosteric enhancer portion of the screen. The FDSS reader has a standard filter set capable of measuring calcium bound Fluo-8 (ex=480 and em=520 nm).

Transient receptor potential cation channel subfamily V member 1 (Homo sapiens), sequence (Q8NER1 whole entry, looked up): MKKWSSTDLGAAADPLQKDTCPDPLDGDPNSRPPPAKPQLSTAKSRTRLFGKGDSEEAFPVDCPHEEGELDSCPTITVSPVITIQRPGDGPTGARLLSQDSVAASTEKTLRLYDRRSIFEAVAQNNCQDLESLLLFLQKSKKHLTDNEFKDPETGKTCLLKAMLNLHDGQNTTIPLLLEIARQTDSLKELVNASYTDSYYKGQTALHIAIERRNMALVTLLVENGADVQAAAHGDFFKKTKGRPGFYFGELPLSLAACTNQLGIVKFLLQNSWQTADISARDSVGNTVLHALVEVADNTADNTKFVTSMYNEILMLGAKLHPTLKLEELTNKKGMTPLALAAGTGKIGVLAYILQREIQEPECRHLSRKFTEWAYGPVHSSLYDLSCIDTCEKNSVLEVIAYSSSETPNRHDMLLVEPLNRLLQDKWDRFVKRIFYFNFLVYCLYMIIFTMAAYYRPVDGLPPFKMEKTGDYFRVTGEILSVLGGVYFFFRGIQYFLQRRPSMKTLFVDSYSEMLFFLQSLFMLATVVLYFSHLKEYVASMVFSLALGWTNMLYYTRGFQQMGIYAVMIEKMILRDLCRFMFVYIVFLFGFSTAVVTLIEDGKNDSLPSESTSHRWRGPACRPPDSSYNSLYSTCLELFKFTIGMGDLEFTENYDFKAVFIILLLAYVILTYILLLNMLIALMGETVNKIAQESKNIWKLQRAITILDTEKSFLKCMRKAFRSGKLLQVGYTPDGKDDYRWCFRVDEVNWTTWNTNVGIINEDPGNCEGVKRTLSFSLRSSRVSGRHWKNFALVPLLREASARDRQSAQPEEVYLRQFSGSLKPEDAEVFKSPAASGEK

With `O=C(CSc1nc2[nH]c(=O)[nH]c(=O)c2s1)Nc1cccc(F)c1` as the molecule, how does the potentiation read?
Its potentiation is 19.7%.

`O=C(COC(=O)c1c(Cl)cccc1Cl)Nc1cccc(S(=O)(=O)NC2=NCCCCC2)c1` was tested. Which potentiation did it give?
The potentiation was 4.82%.

Which potentiation does the source give for `CC(C)Nc1ncnc2c1nnn2Cc1ccccc1` here?
Its potentiation is -2.19%.

`CCN(c1ccccc1)S(=O)(=O)c1ccc(OCC(=O)N2CCCC2)cc1` was tested. Which potentiation did it give?
Its potentiation is -12.3%.

With `Cc1ccc(C(=O)NNC(=O)c2ccc3c(c2)OCCO3)cc1` as the molecule, how does the potentiation read?
The potentiation was 9.22%.

`CC(Sc1nnc(C2CC2)n1C1CC1)C(=O)Nc1ccc(C(N)=O)cc1` (stereo unspecified) was tested. Which potentiation did it give?
The potentiation was -2.73%.

How did the potentiation turn out when `O=C(c1ccc(=O)[nH]c1)N(Cc1ccco1)C1(C(=O)NC2CCCCC2)CCCCC1` was run?
The potentiation was 6.34%.

With `Cc1n[nH]c(=O)c2c(NC(=O)CSc3cc(Cl)ccc3Cl)oc(C)c12` as the molecule, how does the potentiation read?
Its potentiation is 13.8%.

`O=C(CSc1ccccc1)Nc1cccc(S(=O)(=O)N2CCCCC2)c1` was tested. Which potentiation did it give?
Its potentiation is -6.03%.

Which potentiation does the source give for `Cc1ccc(C(=O)Nc2ccn(C)n2)cc1` here?
Its potentiation is 6.57%.

For `O=S(=O)(c1ccc(SCc2ccccc2)nc1)N1CCCCCC1`, which potentiation is on record?
The potentiation was -6.24%.

`CC1CN(/C=C/C(=O)C(F)(F)F)CC(C)O1` (stereo unspecified) was tested. Which potentiation did it give?
Its potentiation is 11.7%.

Which potentiation does the source give for `O=C(NCC1CCCO1)c1cc2c(s1)CCCC2` (stereo unspecified) here?
Its potentiation is -3.61%.

With `CC1CCCN(C(=O)c2cc(-c3ccco3)nc3ccccc23)C1` (stereo unspecified) as the molecule, how does the potentiation read?
The potentiation was 27.4%.

Which potentiation does the source give for `CC1CC(=O)Nc2ccccc2N1C(=O)COc1ccc2cc(Br)ccc2c1` (stereo unspecified) here?
Its potentiation is -0.32%.

How did the potentiation turn out when `Cc1cc(C)cc(-c2nnc(SCC(=O)NC3CC3)o2)c1` was run?
Its potentiation is -9.15%.

For `O=C(NCCc1ccc(F)cc1)c1ccc2nccnc2c1`, which potentiation is on record?
Its potentiation is -3.52%.

For `c1ccc2cc(CCCc3cc4ccccc4cn3)ncc2c1`, which potentiation is on record?
The potentiation was -8.54%.

How did the potentiation turn out when `CN(C(=O)CSc1nnc(-c2ccc(C(C)(C)C)cc2)n1C)C1CCS(=O)(=O)C1` (stereo unspecified) was run?
Its potentiation is -2.39%.

With `CCCn1c(N)c(N(CCOC)C(=O)C2CCCC2)c(=O)[nH]c1=O` as the molecule, how does the potentiation read?
Its potentiation is 1.87%.

For `CC(=O)Nc1ccc(Nc2cc(C)nc(Nc3ccc(NC(C)=O)cc3)n2)cc1`, which potentiation is on record?
Its potentiation is 13.9%.

With `O=C(COC(=O)c1ccccc1)c1ccc2c(c1)OCCO2` as the molecule, how does the potentiation read?
The potentiation was 3.76%.

For `COCC(C)NC(=O)COc1nncc2ccccc12` (stereo unspecified), which potentiation is on record?
Its potentiation is 80.9% (active).

`O=C(OCC(=O)N1CCc2ccccc21)c1ccc([N+](=O)[O-])cc1` was tested. Which potentiation did it give?
Its potentiation is -20.6%.

How did the potentiation turn out when `COc1ccc(S(=O)(=O)N2CCOCC2)cc1NC(=O)c1ccc(OCC(C)C)c(OC)c1` was run?
Its potentiation is -5.7%.

How did the potentiation turn out when `CC1(C)O[C@@H]2[C@H](O1)[C@@H](COS(=O)(=O)O)O[C@H]2n1cnc2c(=O)[nH]cnc21` was run?
Its potentiation is 8.79%.

With `CCCc1ccc(C(=O)COC(=O)CN2C(=O)NC3(CCCCC3C)C2=O)cc1` (stereo unspecified) as the molecule, how does the potentiation read?
The potentiation was -5.74%.

Which potentiation does the source give for `COc1ccccc1CNC(=O)COC(=O)c1sc(C)nc1C` here?
Its potentiation is 1.52%.

For `Cc1noc(C)c1C(=O)NCC1COc2ccccc2O1` (stereo unspecified), which potentiation is on record?
Its potentiation is -2.08%.

For `COc1ccc(-c2sc3ccc(OC)cc3c2C#Cc2ccccn2)cc1`, which potentiation is on record?
The potentiation was -1.97%.

How did the potentiation turn out when `Cc1cccc(NS(=O)(=O)c2cccc(C(=O)NNC(=O)c3ccccc3O)c2)c1` was run?
The potentiation was -12.6%.

With `O=C(COC(=O)CNC(=O)C1CCCCC1)Nc1cccc(F)c1` as the molecule, how does the potentiation read?
The potentiation was -7.91%.

How did the potentiation turn out when `COc1ccc(S(=O)(=O)N2CCOCC2)cc1NC(=O)CC1CC2CCC1C2` (stereo unspecified) was run?
Its potentiation is 2%.

For `CN(C)S(=O)(=O)c1ccc(C(=O)NCC2(N3CCOCC3)CCCCC2)cc1`, which potentiation is on record?
The potentiation was -44.6%.

How did the potentiation turn out when `COCCn1c(C)cc(C(=O)CSc2nnc(C3CC3)n2C2CC2)c1C` was run?
The potentiation was -2.92%.

With `CC(C)n1ncc2c(C(=O)Nc3ccc(CC#N)cc3)cc(C3CC3)nc21` as the molecule, how does the potentiation read?
Its potentiation is -24.2%.

For `COc1ccccc1C(=O)Nc1ccc(OCC(=O)N2CCCCC2)cc1`, which potentiation is on record?
Its potentiation is -9.6%.

For `CN(C)C(CNC(=O)c1ccc(OCc2cn3ccccc3n2)cc1)c1ccco1` (stereo unspecified), which potentiation is on record?
The potentiation was -3.83%.

`Oc1ccc(Cl)cc1C1C=C(c2ccc3c(c2)OCO3)NC(c2c(F)cccc2Cl)N1` (stereo unspecified) was tested. Which potentiation did it give?
The potentiation was 25.7%.

Which potentiation does the source give for `COc1ccccc1C(=O)NCC(=O)OCC(=O)Nc1nnc(-c2ccccc2)o1` here?
Its potentiation is 8.76%.

For `CCc1cc(C(=O)Nc2nnc(C3CC3)s2)sc1C`, which potentiation is on record?
The potentiation was -13.7%.

`O=C(Nc1ccccn1)C1CCN(S(=O)(=O)c2ccccc2)CC1` was tested. Which potentiation did it give?
The potentiation was -3.8%.

For `O=C(NNC(=O)c1cc(S(=O)(=O)N2CCCCC2)ccc1Cl)c1ccccc1O`, which potentiation is on record?
Its potentiation is -1.67%.

Which potentiation does the source give for `CN(C)CCN=c1cc(-c2ccccc2)oc2ccc(Cl)cc12` here?
The potentiation was -6.88%.

How did the potentiation turn out when `CC1CC1C(=O)OCC(=O)Nc1cccc(F)c1` (stereo unspecified) was run?
The potentiation was -20.7%.

`O=c1ccc(S(=O)(=O)N2CCCC2)cn1Cc1nc(-c2ccccc2)no1` was tested. Which potentiation did it give?
Its potentiation is -29.3%.
